In PubChem BioAssay AID2330 (Broad Institute, 2010):
In all, about 37,000 compounds went through this assay and about 2,800 (7.6%) were called active. Another 1% or so got no clear call; they are omitted. The sample as a whole holds a higher share of actives than the screen did. Unmarked numbers belong to inactive results. No stated cut-off is given here; in the data, active means inhibition above about 80%; inconclusive means no clear call, values can overlap the other calls; inactive means below that.

experiment: NOMO-1 AML cell viability reduction, primary screen, STK33 inhibitor project, CellTiter-Glo luminescence (AID 2330); details: NOMO-1 AML viability, 72 h, hits give high values, concentration not given here

In order of rising inhibition:
1. COc1cc(-c2coc3cc(O[C@@H]4O[C@H](CO)[C@@H](O)[C@H](O)[C@H]4O)c(OC)c(O)c3c2=O)cc(O)c1OC  -24%
2. COc1ccc(-c2nnc(SCC(=O)Nc3cccc(SC)c3)n2C)cc1  -20%
3. CC(C)NC(=O)N(C)C[C@H]1Oc2ccc(NS(C)(=O)=O)cc2CC(=O)N([C@@H](C)CO)C[C@@H]1C  -17.4%
4. C[C@H]1CN([C@@H](C)CO)C(=O)c2cccc(NC(=O)C3CCCCC3)c2O[C@H]1CN(C)C(=O)NC1CCCCC1  -16%
5. C[C@H](CO)N1C[C@H](C)[C@H](CN(C)Cc2ccc3c(c2)OCO3)Oc2c(NS(=O)(=O)c3ccccc3)cccc2C1=O  -8.2%
6. C[C@H]1CN([C@@H](C)CO)C(=O)c2cc(NC(=O)Cn3cnnn3)ccc2O[C@@H]1CN(C)S(=O)(=O)c1cccs1  -7.03%
7. Cc1noc(C)c1NC(=O)Nc1ccc2c(c1)C(=O)N([C@@H](C)CO)C[C@H](C)[C@H](CN(C)S(=O)(=O)c1ccc(Cl)cc1)O2  -6.69%
8. COc1ccc(CN(C)C[C@@H]2Oc3ccc(NC(=O)Nc4cccc5ccccc45)cc3C(=O)N([C@H](C)CO)C[C@H]2C)cc1  -6.53%
9. COC(=O)c1ccccc1NC(=O)CNS(=O)(=O)c1cc(Cl)ccc1Cl  -6.45%
10. COc1ccc(S(=O)(=O)Nc2ccc3c(c2)CC(=O)N([C@@H](C)CO)C[C@@H](C)[C@@H](CN(C)C(=O)Nc2c(C)noc2C)O3)cc1  -6.01%
11. C[C@@H]1CN([C@H](C)CO)C(=O)Cc2cc(NC(=O)Cn3cnnn3)ccc2O[C@H]1CN(C)Cc1ccc(C(F)(F)F)cc1  -4.05%
12. COc1cc([C@H]2OC[C@H]3[C@@H]2CO[C@@H]3c2cc(OC)c(O[C@@H]3O[C@H](CO)[C@@H](O)[C@H](O)[C@H]3O)c(OC)c2)cc(OC)c1O  -2.62%
13. C[C@H]1CN([C@@H](C)CO)C(=O)c2cc(NC(=O)Nc3cccc4ccccc34)ccc2O[C@@H]1CN(C)C  -2.04%
14. Cc1cc(=O)[nH]c(SCC(=O)Nc2cccc3ccccc23)n1  -1.97%
15. C[C@H]1CN([C@@H](C)CO)C(=O)c2cccc(NS(=O)(=O)c3ccc(F)cc3)c2O[C@@H]1CN(C)Cc1ccncc1  -1.34%
16. COc1ccc(CN(C)C[C@H]2Oc3c(NS(=O)(=O)c4ccc(Cl)cc4)cccc3C(=O)N([C@H](C)CO)C[C@@H]2C)cc1  -1.33%
17. C[C@@H]1CN([C@H](C)CO)C(=O)c2cccc(NC(=O)NC3CCCCC3)c2O[C@@H]1CN(C)CC1CCCCC1  -0.946%
18. COc1ccc(OC)c(S(=O)(=O)N(C)CC(=O)Nc2cccc(Cl)c2C)c1  -0.499%
19. C[C@H]1CN([C@@H](C)CO)C(=O)c2cccc(NS(C)(=O)=O)c2O[C@@H]1CN(C)C(=O)Nc1ccc(F)cc1  -0.485%
20. O=C(c1cc2ccccc2oc1=O)N(Cc1ccc(F)cc1)Cc1ccco1  -0.0617%
21. C[C@H](CO)N1C[C@H](C)[C@@H](CN(C)Cc2ccccc2)Oc2ccc(NC(=O)Nc3ccc4c(c3)OCO4)cc2C1=O  1.03%
22. Cc1ccc(S(=O)(=O)N(C)C[C@H]2Oc3ccc(NS(C)(=O)=O)cc3CC(=O)N([C@@H](C)CO)C[C@H]2C)cc1  1.2%
23. COc1ccc(C(=O)CCC(=O)Nc2cccnc2)c(OC)c1  1.52%
24. CCOc1ccc(NC(=O)C2CC(=O)n3c(nc4ccccc43)N2)cc1 (configuration not stated)  2.2%
25. COc1ccccc1NC(=O)c1ccc(OCC(=O)Nc2ccccc2F)cc1  2.43%
26. O=C(O)C1CC=CCC1C(=O)Nc1ccc(C(=O)N2CCCCC2)c(Cl)c1 (configuration not stated)  2.77%
27. COC(=O)C(C)N(C(=O)c1ccccc1[N+](=O)[O-])c1c(C)cccc1C (configuration not stated)  3.25%
28. O=C(CSc1nnc(-c2ccco2)n1-c1ccccc1)Nc1ccc(F)cc1  3.32%
29. COc1ccc(C(=O)CSc2nc3ccc(OC)cc3[nH]2)cc1  3.9%
30. O=C(CS(=O)(=O)Cc1ccccc1)Nc1cccnc1  4.64%
31. COc1ccc2nc(SCC(=O)Nc3ccc(I)cc3)[nH]c2c1  6.89%
32. Oc1cc(O)c2c(c1)OC(c1ccc(O)c(O)c1)C(O)C2 (configuration not stated)  6.96%
33. C[C@@H]1CN([C@@H](C)CO)C(=O)c2cc(NS(=O)(=O)c3ccc(Cl)cc3)ccc2O[C@H]1CN(C)C(=O)Nc1ccc(C(F)(F)F)cc1  7.09%
34. CC(C)NC(=O)Nc1cccc2c1O[C@H](CN(C)CC1CCCCC1)[C@H](C)CN([C@H](C)CO)C2=O  7.14%
35. CC(C)NC(=O)N(C)C[C@H]1Oc2ccc(NC(=O)CCCCCC(=O)Nc3ccccc3N)cc2CC(=O)N([C@@H](C)CO)C[C@H]1C  7.18%
36. COc1ccc(S(=O)(=O)N(C)C[C@H]2Oc3ccc(NC(=O)Nc4c(C)noc4C)cc3C(=O)N([C@H](C)CO)C[C@H]2C)cc1  8.03%
37. C[C@@H]1CN([C@@H](C)CO)C(=O)Cc2cc(NC(=O)CCCCCC(=O)Nc3ccccc3N)ccc2O[C@@H]1CN(C)C(=O)NC1CCCCC1  8.04%
38. Cc1cc(C(=O)Nc2cccc3c2O[C@@H](CN(C)Cc2ccc4c(c2)OCO4)[C@@H](C)CN([C@@H](C)CO)C3=O)n(C)n1  9.25%
39. CC1CCC(C(C)C)C(=O)/C1=C\c1ccc(NC(=O)CCC(=O)O)cc1 (configuration not stated)  10%
40. C[C@@H]1CN([C@@H](C)CO)C(=O)c2cccc(NC(=O)CCCCCC(=O)Nc3ccccc3N)c2O[C@H]1CN(C)C(=O)Nc1cccc2ccccc12  10.8%
41. COc1ccc(CN(C)C[C@@H]2Oc3ccc(NC(=O)NC(C)C)cc3C(=O)N([C@@H](C)CO)C[C@H]2C)cc1  11.8%
42. C[C@@H]1CN([C@H](C)CO)C(=O)Cc2cc(NC(=O)CCN3CCOCC3)ccc2O[C@H]1CN(C)C  13.7%
43. C[C@H](CO)N1C[C@H](C)[C@H](CN(C)S(C)(=O)=O)Oc2ccc(NC(=O)Nc3ccc(F)cc3)cc2C1=O  14.7%
44. C[C@H](CO)N1C[C@H](C)[C@H](CN(C)Cc2ccc(C(F)(F)F)cc2)Oc2ccc(N(C)C)cc2CC1=O  14.9%
45. C[C@H]1CN([C@@H](C)CO)C(=O)c2cccc(NC(=O)NC3CCCCC3)c2O[C@H]1CN(C)CC1CCCCC1  15.4%
46. C[C@@H]1CN([C@@H](C)CO)C(=O)c2cccc(NC(=O)NC3CCCCC3)c2O[C@@H]1CN(C)CC1CCCCC1  15.8%
47. Cc1cc(Cl)ccc1NC(=O)CN(c1ccc(Cl)c(Cl)c1)S(C)(=O)=O  16%
48. O=S(=O)(c1ccc(Cl)cc1)c1nc(-c2ccccc2F)oc1NCCN1CCOCC1  16.2%
49. COc1cc(O)c2c(=O)c(O[C@@H]3O[C@@H](CO)[C@H](O)[C@H]3O[C@@H]3O[C@@H](C)[C@H](O)[C@@H](O)[C@H]3O)c(-c3ccc(O)cc3)oc2c1  16.7%
50. O=C(NCc1ccco1)c1ccc2c(c1)C(=O)N(Cc1cccnc1)C2=O  20%
51. COc1c2c(cc3occ(-c4ccc5c(c4)OCO5)c(=O)c13)OC(C)(C)C=C2  23.7%
52. COc1ccc(NC(=O)Nc2ccc3c(c2)C(=O)N([C@@H](C)CO)C[C@H](C)[C@@H](CN(C)Cc2ccc4c(c2)OCO4)O3)cc1  25%
53. Cc1ccc(OCC(=O)Nc2cccc(NC(=O)c3ccco3)c2)cc1C  30.6%
54. C[C@@H]1CN([C@H](C)CO)C(=O)c2cccc(NC(=O)Nc3ccc(F)cc3)c2O[C@@H]1CN(C)Cc1ccc(C(F)(F)F)cc1  35.7%
55. CC(C)NC(=O)Nc1ccc2c(c1)C(=O)N([C@@H](C)CO)C[C@@H](C)[C@H](CN(C)Cc1ccc(-c3ccccc3)cc1)O2  36.3%
56. COc1ccc(N(CC(=O)Nc2ccccc2F)S(C)(=O)=O)cc1  40.4%
57. C[C@H](CO)N1C[C@H](C)[C@H](CN(C)Cc2ccc3c(c2)OCO3)Oc2c(NC(=O)NC3CCCCC3)cccc2C1=O  42.4%
58. CCc1cc(C(=O)OC)c(NC(=O)CC2Sc3ccc(C(F)(F)F)cc3NC2=O)s1 (configuration not stated)  43.5%
59. C[C@H]1CN([C@@H](C)CO)C(=O)c2cccc(NC(=O)C3CCCCC3)c2O[C@H]1CN(C)Cc1ccc(C(F)(F)F)cc1  45.9%
60. C[C@@H]1CN([C@H](C)CO)C(=O)c2cccc(NC(=O)Nc3cccc4ccccc34)c2O[C@@H]1CN(C)Cc1ccccc1  47.5%
61. COc1ccc(CN(C)C[C@H]2Oc3c(NC(=O)NC4CCCCC4)cccc3C(=O)N([C@@H](C)CO)C[C@@H]2C)cc1  48.8%
62. C[C@@H]1CN([C@H](C)CO)C(=O)c2cc(NC(=O)Nc3ccc4c(c3)OCO4)ccc2O[C@@H]1CN(C)Cc1ccc(C(F)(F)F)cc1  50.9%
63. C[C@H]1CN([C@@H](C)CO)C(=O)Cc2cc(N(C)C)ccc2O[C@@H]1CN(C)Cc1ccc(-c2ccccc2)cc1  65.8%
64. C[C@@H]1CN([C@@H](C)CO)C(=O)c2cc(NC(=O)Nc3ccc4c(c3)OCO4)ccc2O[C@@H]1CN(C)Cc1ccc(Oc2ccccc2)cc1  66%
65. Cc1ccc([N+](=O)[O-])cc1N(CC(=O)Nc1ccc(Cl)c(C(F)(F)F)c1)S(C)(=O)=O  67.2%
66. C[C@H](CO)N1C[C@H](C)[C@H](CN(C)S(=O)(=O)c2ccccc2)Oc2c(NC(=O)CCCCCC(=O)Nc3ccccc3N)cccc2C1=O  68.1%
67. C[C@@H]1CN([C@@H](C)CO)C(=O)c2cc(NC(=O)Nc3cccc4ccccc34)ccc2O[C@@H]1CN(C)C(=O)Nc1cccc2ccccc12  76.6%

In the case of `C[C@H]1CN([C@@H](C)CO)C(=O)c2cc(NC(=O)Nc3ccc4c(c3)OCO4)ccc2O[C@@H]1CN(C)Cc1ccc(Oc2ccccc2)cc1`, the inhibition is reported as 102% (active).
For `C[C@@H]1CN([C@H](C)CO)C(=O)c2cc(NC(=O)Nc3ccc4c(c3)OCO4)ccc2O[C@H]1CN(C)Cc1ccc(-c2ccccc2)cc1`, the inhibition was 113% (active).
For `C[C@@H]1CN([C@H](C)CO)C(=O)Cc2cc(N(C)C)ccc2O[C@@H]1CN(C)Cc1ccccc1`, the inhibition was 124% (active).
With `COc1ccc(C[C@H]2COC(=O)[C@@H]2Cc2ccc(O[C@@H]3O[C@H](CO)[C@@H](O)[C@H](O)[C@H]3O)c(OC)c2)cc1OC` the inhibition was 88.7% (active).
In the case of `O=C(Nc1cccnc1)c1cc2c(s1)-c1ccccc1CC2`, the inhibition is reported as 108% (active).
In the case of `C[C@@H]1CN([C@@H](C)CO)C(=O)c2cccc(NC(=O)CCCCCC(=O)Nc3ccccc3N)c2O[C@@H]1CN(C)CC1CCCCC1`, the inhibition is reported as 125% (active).
With `C[C@@H]1CN([C@H](C)CO)C(=O)c2cccc(NC(=O)CCCCCC(=O)Nc3ccccc3N)c2O[C@H]1CN(C)CC1CCCCC1` the inhibition was 139% (active).
With `C[C@H]1CN([C@@H](C)CO)C(=O)c2cccc(NC(=O)CCCCCC(=O)Nc3ccccc3N)c2O[C@@H]1CN(C)CC1CCCCC1` the inhibition was 139% (active).
With `C[C@H](CO)N1C[C@H](C)[C@H](CN(C)CC2CCCCC2)Oc2ccc(NC(=O)CCCCCC(=O)Nc3ccccc3N)cc2CC1=O` the inhibition was 141% (active).
For `CCCCCCc1ccc(O)cc1O`, the inhibition was 108% (active).
For `COC(=O)Nc1nc2ccc(Sc3ccccc3)cc2[nH]1`, the inhibition was 114% (active).
In the case of `C[C@H](CO)N1C[C@H](C)[C@@H](CN(C)Cc2ccc(C(F)(F)F)cc2)Oc2c(NC(=O)NC3CCCCC3)cccc2C1=O`, the inhibition is reported as 83.9% (active).
For `C[C@@H]1CN([C@H](C)CO)C(=O)c2cccc(NC(=O)NC3CCCCC3)c2O[C@H]1CN(C)Cc1ccc(C(F)(F)F)cc1`, the inhibition was 101% (active).
For `C[C@@H]1CN([C@@H](C)CO)C(=O)c2cc(NC(=O)Nc3cccc4ccccc34)ccc2O[C@@H]1CN(C)Cc1ccc(-c2ccccc2)cc1`, the inhibition was 109% (active).
For `C[C@@H]1CN([C@@H](C)CO)C(=O)c2cc(NC(=O)Nc3cccc4ccccc34)ccc2O[C@H]1CN(C)Cc1ccc(Oc2ccccc2)cc1`, the inhibition was 115% (active).
